From paper PMC7862700, “An all-to-all approach to the identification of sequence-specific readers for epigenetic DNA modifications on cytosine”

How the values were obtained:
Experiment in all cases: DAPPL (digital affinity profiling via proximity ligation, sequencing); 10 mM Tris-HCl pH 7.5, 50 mM NaCl, 1 mM DTT, 4% glycerol, room temperature, 30 min; GST-TFs on glutathione beads, 16-mer random dsDNA library, 0.1% formaldehyde crosslink after washing; high values mean tight binding
Conditions in all cases: protein: recombinant; tags: N-terminal GST; dsDNA, one strand shown
ELK1 = molecular target: T1, ELK1 (Homo sapiens, UniProt P19419 1-428)
T1 sequence: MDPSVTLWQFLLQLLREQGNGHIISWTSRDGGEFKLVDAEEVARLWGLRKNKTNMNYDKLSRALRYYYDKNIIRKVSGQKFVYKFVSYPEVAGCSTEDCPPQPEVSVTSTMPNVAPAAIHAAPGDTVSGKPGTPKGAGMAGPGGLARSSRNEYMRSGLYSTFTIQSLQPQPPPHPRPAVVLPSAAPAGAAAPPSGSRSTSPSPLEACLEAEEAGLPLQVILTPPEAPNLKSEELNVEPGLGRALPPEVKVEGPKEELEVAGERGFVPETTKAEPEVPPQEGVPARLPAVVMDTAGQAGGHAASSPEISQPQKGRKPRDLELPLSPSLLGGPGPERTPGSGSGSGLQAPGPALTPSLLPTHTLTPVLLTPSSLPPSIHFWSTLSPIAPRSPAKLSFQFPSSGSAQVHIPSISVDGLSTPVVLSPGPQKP
Outline: (§1)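 In yeast, human transcription factors were expressed with a GST fusion, then pulled down on glutathione beads and given DNA barcodes. Pooled with a tag-only sample, they were exposed to 200 nmole of a 16-mer random double-stranded DNA library (Tris/NaCl/DTT/glycerol buffer, room temperature, 30 min), washed, crosslinked with 0.1% formaldehyde, proximity-ligated using BsaI/T4 ligase for 1 h at 37 °C, PCR-amplified and read on an Illumina NextSeq500. Each hexamer's frequency of reads for a factor, divided by the matching frequency for the tag-only sample, gives the binding signal.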

GABPA = molecular target: T2, GABPA (Homo sapiens, UniProt Q06546 1-454)
T2 sequence: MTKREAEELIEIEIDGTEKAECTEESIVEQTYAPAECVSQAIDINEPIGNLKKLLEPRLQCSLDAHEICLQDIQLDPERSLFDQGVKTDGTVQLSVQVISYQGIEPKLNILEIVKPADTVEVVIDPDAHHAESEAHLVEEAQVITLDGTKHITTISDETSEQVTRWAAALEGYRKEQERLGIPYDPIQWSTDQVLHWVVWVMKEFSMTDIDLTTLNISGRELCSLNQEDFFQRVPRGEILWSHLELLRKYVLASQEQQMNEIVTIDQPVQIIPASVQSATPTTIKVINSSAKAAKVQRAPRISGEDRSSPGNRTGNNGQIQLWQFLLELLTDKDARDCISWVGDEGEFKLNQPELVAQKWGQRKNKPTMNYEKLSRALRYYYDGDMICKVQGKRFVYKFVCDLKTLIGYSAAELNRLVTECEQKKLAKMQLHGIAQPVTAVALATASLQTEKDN
Outline: as §1

ERG = molecular target: T3, ERG (Homo sapiens, UniProt P11308 1-479)
T3 sequence: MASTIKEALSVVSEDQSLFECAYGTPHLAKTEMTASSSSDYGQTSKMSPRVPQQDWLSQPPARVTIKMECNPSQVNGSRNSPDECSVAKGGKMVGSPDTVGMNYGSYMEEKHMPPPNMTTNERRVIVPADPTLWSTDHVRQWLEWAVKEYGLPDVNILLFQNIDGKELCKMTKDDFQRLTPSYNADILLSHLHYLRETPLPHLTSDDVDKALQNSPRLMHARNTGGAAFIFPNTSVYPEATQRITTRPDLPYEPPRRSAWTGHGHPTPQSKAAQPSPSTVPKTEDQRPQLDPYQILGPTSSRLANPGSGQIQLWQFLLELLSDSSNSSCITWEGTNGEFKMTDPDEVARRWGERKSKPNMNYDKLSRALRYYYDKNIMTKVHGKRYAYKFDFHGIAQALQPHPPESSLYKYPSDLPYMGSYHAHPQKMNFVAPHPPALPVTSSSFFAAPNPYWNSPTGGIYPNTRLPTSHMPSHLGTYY
Outline: as §1

ELF1 = ELF1 (Homo sapiens, UniProt P32519 1-619)
Outline: as §1

SPIB = SPIB (Homo sapiens, UniProt Q01892 1-262)
Outline: as §1

ELF4 = ELF4 (Homo sapiens, UniProt Q99607 1-663)
Outline: as §1

ELK4 = molecular target: T4, ELK4 (Homo sapiens, UniProt P28324-2 1-405)
T4 sequence: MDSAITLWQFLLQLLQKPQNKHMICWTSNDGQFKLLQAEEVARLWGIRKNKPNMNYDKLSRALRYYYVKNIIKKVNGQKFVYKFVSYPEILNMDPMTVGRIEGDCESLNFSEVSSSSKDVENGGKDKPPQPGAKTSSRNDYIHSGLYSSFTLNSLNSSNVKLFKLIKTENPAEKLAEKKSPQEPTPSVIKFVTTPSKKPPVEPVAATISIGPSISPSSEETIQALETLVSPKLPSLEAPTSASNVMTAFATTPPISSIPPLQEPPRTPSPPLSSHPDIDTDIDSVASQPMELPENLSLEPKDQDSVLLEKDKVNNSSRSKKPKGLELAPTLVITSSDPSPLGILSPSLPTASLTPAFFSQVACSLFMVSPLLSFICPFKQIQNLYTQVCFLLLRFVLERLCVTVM
Outline: as §1

ELF3 = molecular target: T5, ELF3 (Homo sapiens, UniProt P78545 1-371)
T5 sequence: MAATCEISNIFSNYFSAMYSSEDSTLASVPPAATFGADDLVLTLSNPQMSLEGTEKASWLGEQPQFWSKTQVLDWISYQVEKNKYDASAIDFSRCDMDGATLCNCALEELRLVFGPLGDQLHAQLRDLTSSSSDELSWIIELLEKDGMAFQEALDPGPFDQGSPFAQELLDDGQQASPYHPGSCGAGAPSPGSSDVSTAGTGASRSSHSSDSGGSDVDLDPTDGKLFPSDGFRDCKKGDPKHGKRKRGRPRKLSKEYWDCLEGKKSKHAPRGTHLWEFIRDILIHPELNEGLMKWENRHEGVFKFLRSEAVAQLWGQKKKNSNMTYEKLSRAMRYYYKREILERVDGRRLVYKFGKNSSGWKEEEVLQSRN
Outline: as §1

ERF = molecular target: T6, ERF (Homo sapiens, UniProt P50548 1-548)
T6 sequence: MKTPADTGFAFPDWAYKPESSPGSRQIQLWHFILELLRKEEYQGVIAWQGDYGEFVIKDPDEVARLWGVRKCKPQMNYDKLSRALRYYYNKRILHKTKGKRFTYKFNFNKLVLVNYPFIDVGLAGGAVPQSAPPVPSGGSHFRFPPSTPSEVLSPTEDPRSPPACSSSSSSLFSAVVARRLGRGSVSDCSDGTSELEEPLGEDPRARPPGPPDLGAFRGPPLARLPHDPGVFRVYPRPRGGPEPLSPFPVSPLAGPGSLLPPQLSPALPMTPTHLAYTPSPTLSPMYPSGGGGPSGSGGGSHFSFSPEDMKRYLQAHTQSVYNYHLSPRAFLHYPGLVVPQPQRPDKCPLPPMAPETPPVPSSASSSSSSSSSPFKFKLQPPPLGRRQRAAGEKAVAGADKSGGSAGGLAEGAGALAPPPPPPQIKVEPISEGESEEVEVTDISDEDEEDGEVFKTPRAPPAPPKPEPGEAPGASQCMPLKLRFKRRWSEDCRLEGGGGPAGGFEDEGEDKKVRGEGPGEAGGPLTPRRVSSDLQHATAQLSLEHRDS
Outline: as §1

ETV3L = molecular target: T7, ETV3L (Homo sapiens, UniProt Q6ZN32 1-361)
T7 sequence: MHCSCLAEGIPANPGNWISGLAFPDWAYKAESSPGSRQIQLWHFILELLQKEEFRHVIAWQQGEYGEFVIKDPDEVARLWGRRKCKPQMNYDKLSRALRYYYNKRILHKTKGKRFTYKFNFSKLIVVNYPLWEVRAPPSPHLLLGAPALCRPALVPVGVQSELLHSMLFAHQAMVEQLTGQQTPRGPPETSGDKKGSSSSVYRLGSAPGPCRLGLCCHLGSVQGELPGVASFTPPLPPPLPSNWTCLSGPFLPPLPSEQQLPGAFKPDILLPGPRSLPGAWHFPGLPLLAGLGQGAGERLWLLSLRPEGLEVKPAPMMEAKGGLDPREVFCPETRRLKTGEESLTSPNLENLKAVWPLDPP
Outline: as §1

SPDEF = molecular target: T8, SPDEF (Homo sapiens, UniProt O95238 1-335)
T8 sequence: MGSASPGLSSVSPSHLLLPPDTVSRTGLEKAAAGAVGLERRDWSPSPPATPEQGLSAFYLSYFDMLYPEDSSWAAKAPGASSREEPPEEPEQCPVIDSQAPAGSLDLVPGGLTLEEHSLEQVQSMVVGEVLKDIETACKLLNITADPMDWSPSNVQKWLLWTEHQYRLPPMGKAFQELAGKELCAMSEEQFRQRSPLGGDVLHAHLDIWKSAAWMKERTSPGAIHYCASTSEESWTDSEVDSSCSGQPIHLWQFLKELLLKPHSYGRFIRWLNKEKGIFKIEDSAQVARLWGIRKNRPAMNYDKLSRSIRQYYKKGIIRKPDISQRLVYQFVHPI
Outline: as §1

ETV3 = molecular target: T9, ETV3 (Homo sapiens, UniProt P41162-2 1-143)
T9 sequence: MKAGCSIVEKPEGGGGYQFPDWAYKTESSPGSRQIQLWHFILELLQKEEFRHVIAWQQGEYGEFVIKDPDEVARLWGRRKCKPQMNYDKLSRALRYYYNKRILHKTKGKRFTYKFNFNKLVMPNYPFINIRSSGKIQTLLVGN
Outline: as §1

ETV6 = ETV6 (Homo sapiens, UniProt P41212 1-452)
Outline: as §1

ETV2 = molecular target: T10, ETV2 (Homo sapiens, UniProt O00321 1-342)
T10 sequence: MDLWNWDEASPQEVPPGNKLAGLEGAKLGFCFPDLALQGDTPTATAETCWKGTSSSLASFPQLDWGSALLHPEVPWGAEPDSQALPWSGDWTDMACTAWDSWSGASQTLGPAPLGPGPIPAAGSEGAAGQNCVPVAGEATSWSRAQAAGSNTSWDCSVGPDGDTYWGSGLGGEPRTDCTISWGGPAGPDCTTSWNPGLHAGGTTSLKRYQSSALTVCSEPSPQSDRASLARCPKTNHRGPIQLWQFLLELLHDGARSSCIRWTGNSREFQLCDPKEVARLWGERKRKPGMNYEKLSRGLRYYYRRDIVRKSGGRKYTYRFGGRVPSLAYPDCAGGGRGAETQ
Outline: as §1

SPIB, sequence (Q01892 whole entry): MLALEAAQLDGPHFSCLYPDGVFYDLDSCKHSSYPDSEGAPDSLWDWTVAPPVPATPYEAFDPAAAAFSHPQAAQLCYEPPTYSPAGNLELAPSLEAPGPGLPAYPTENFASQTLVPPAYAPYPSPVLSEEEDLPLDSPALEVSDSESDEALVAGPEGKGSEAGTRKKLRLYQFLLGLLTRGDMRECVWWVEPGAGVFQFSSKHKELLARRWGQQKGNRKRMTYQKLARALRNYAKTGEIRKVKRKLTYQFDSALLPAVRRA
ELF4, sequence (Q99607 whole entry): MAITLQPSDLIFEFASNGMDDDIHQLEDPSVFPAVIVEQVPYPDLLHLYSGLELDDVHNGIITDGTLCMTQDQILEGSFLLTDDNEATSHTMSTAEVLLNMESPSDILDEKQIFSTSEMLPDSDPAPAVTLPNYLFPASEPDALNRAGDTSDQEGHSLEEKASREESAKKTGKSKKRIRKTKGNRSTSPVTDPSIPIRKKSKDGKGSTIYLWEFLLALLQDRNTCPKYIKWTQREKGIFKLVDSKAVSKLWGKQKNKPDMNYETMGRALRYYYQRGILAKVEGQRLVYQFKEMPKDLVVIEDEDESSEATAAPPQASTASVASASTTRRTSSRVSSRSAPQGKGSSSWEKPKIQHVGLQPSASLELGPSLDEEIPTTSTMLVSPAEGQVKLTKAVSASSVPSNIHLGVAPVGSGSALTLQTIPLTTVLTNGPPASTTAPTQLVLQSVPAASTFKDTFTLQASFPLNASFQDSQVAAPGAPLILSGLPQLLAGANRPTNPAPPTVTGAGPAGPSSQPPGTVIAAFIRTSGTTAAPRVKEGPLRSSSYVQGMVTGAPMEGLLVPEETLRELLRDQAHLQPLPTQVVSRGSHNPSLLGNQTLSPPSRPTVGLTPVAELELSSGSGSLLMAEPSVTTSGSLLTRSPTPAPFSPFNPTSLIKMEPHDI
ELF1, sequence (P32519 whole entry): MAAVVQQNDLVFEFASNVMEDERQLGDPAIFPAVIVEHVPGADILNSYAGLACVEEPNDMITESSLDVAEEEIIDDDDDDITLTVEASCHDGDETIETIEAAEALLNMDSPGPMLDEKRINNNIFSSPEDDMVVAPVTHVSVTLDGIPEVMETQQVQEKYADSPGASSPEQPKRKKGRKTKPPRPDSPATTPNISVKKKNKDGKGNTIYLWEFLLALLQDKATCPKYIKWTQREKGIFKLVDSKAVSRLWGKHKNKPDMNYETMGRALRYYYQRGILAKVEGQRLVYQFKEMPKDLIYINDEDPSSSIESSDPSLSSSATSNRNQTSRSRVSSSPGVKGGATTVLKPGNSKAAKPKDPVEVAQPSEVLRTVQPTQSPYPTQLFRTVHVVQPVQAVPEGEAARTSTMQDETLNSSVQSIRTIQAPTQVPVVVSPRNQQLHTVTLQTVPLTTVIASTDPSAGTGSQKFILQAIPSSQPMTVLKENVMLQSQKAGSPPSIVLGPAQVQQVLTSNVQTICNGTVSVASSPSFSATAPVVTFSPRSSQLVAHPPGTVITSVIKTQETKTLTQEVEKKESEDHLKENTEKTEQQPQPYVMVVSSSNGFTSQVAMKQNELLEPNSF
ETV6, sequence (P41212 whole entry): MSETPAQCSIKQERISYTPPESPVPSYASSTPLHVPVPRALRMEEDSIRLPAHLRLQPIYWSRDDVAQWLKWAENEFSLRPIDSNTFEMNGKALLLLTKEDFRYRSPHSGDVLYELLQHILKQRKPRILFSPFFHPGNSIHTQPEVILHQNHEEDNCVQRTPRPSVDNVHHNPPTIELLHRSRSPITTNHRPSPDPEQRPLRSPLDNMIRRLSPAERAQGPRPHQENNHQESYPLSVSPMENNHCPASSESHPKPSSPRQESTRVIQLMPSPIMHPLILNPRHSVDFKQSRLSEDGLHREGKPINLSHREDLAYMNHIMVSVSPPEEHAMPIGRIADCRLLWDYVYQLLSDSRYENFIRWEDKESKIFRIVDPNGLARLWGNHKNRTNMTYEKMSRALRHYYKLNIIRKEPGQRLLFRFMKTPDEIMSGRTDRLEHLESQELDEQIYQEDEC

Row | Sequence | binding signal (ELK1) | binding signal (GABPA) | binding signal (ERG) | binding signal (ELF1) | binding signal (SPIB) | binding signal (ELF4) | binding signal (ELK4) | binding signal (ELF3) | binding signal (ERF) | binding signal (ETV3L) | binding signal (SPDEF) | binding signal (ETV3) | binding signal (ETV6) | binding signal (ETV2)
1 | CACCTG | 1.06 fold enrichment (6-mer frequency, TF over GST control) | 1.01 fold enrichment (6-mer frequency, TF over GST control) | 1.06 fold enrichment (6-mer frequency, TF over GST control) | 1.09 fold enrichment (6-mer frequency, TF over GST control) | 1.03 fold enrichment (6-mer frequency, TF over GST control) | 1.08 fold enrichment (6-mer frequency, TF over GST control) | 1.09 fold enrichment (6-mer frequency, TF over GST control) | 1.05 fold enrichment (6-mer frequency, TF over GST control) | 1.07 fold enrichment (6-mer frequency, TF over GST control) | 1.05 fold enrichment (6-mer frequency, TF over GST control) | 1.07 fold enrichment (6-mer frequency, TF over GST control) | 1.03 fold enrichment (6-mer frequency, TF over GST control) | 1.06 fold enrichment (6-mer frequency, TF over GST control) | –
2 | GCAGCA | – | – | – | 1.03 fold enrichment (6-mer frequency, TF over GST control) | 1.02 fold enrichment (6-mer frequency, TF over GST control) | 1.01 fold enrichment (6-mer frequency, TF over GST control) | – | – | – | – | – | – | – | 1.01 fold enrichment (6-mer frequency, TF over GST control)
